Screening results deposited in PubChem BioAssay by National Center for Advancing Translational Sciences (NCATS).
TDP1 inh: blocks human tyrosyl-DNA phosphodiesterase 1; recombinant TDP1, AlphaScreen DNA substrate cleavage; 350,000 compounds, 0.28% hits; Potency, µM (doses to about 130 µM), most hits filed as inhibitors; further: nearly all actives have a fitted effect of over 40% in size
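Signal: AlphaScreen proximity between streptavidin donor and anti-FITC acceptor beads on intact substrate. Reaction: Tdp1 1 nM, substrate 15 nM final, 5 min RT after 15 min compound preincubation.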
TDP1 cell CPT: DT40-hTDP1 cell growth loss with CPT; 420,000 compounds, 12% hits; chicken DT40 Tdp1-/-;hTDP1 cells + 20 nM CPT, ATP luminescence, 48 h; Potency, µM (doses to about 46.2 µM), hits mostly inhibitors; further: nearly all actives have a fitted effect of over 55% in size
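Chicken DT40 Tdp1-/- cells stably complemented with human TDP1 were seeded at 400 cells/well in medium containing 20 nM camptothecin, exposed to pin-transferred compounds, and grown at 37 °C for at least 48 hr. Viability was read as ATP luminescence.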
DT40 TDP1 no CPT: qHTS for Inhibitors of human tyrosyl-DNA phosphodiesterase 1 (TDP1): qHTS in cells in absence of CPT; DT40 Tdp1-/- hTDP1 cells, no CPT, ATP luminescence, 48 h; Potency, µM (doses to about 46.2 µM), usual class: inhibitors; 420,000 compounds, 15% hits; AID 686978, 2013; further: nearly all actives have a fitted effect of over 55% in size
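Seeded 400 DT40-hTDP1 cells/well (vehicle DMSO, no 20 nM CPT); pinned compounds; ≥48 hr at 37 °C; CellTiter-Glo luminescence as viability measure.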
VP16 counter: Gal4-VP16 reporter inhibition counter-screen; Potency, µM (titrated, usually from 53.6 µM), actives largely listed as inhibitors; 310,000 compounds, 3.5% hits; Drosophila S2 Gal4-VP16 UAS-luciferase, luminescence, 20 h;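 further: Gal4-VP16 expression switched on by copper sulfate through the metallothionein promoter; nearly all actives have a fitted effect of over 50% in size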
RORg inh: inhibitors of mouse ROR gamma transcriptional activity | P51450 | Drosophila S2 Gal4-RORgamma UAS-luciferase reporter, 20 h | Potency, µM (titrated, usually from 53.6 µM), most hits filed as inhibitors | 310,000 compounds, 5.4% hits | AID 2551; further: nearly all actives have a fitted effect of over 60% in size
Target sequence (P51450 whole entry, looked up, the tested form may be a part): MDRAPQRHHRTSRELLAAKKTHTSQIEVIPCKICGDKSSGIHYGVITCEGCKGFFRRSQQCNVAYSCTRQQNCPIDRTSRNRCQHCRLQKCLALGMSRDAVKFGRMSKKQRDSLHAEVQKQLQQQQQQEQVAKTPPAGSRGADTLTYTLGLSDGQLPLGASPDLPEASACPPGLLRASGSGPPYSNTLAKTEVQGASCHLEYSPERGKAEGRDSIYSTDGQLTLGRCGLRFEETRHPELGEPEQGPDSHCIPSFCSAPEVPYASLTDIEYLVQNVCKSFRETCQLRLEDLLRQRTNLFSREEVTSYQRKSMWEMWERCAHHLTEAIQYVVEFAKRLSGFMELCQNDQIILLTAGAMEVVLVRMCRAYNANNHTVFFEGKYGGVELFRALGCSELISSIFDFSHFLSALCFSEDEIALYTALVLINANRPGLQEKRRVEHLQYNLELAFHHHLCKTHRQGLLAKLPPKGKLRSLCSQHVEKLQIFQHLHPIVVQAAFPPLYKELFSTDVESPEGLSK
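ROR gamma transcriptional activity was tracked as Gal4-UAS luciferase output in stably transfected Drosophila Schneider cells, with compound added 1 hr before 700 uM copper sulfate induction and a 20 hr ambient-temperature incubation.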
A number is an active result; i = inactive; ? = inconclusive; nt = no result given; [ ] = another dose, or the depositor's remark. In the library only some 19% were active in any assay of this set; here they are far more common. The call rests on the fitted dose curve; in most records, active means well fitted curve in the direction sought with a large enough effect; inconclusive means small, poorly fitted or top-dose-only effect, or another doubt; inactive means no such curve, though single readings can be large; an effect the other way counts as inactive or inconclusive.

SMILES	TDP1 inh	TDP1 cell CPT	DT40 TDP1 no CPT	VP16 counter	RORg inh
O=C(O)CCn1cc(/C=C/C(=O)c2ccc(Cl)cc2)c(-c2ccc(Br)cc2)n1	i	16µM	23µM	?	7.1µM
CCOC(=O)CC1C(=O)NCCN1S(=O)(=O)c1ccc(Br)cc1 (stereo unspecified)	i	?	i	i	i
O=C(NN=C1CCCC1)c1ccccc1[N+](=O)[O-]	40µM	i	i	i	i
O=C(Cn1ccc2cc(S(=O)(=O)N3CCCCCC3)ccc21)NCCc1ccc(Cl)cc1	i	16µM	18µM	nt	nt
COc1cccc(NS(=O)(=O)c2ccc3c(c2)[C@H]2C=CC[C@H]2[C@@H](c2ccccc2Cl)N3)c1	nt	8.2µM	4.6µM	nt	nt
COCCCn1cn[nH]c1=S	i	?	15µM	i	i
Cc1cccc(-c2noc(-c3ccc(N4CCOCC4)c([N+](=O)[O-])c3)n2)c1	i	?	18µM	nt	nt
Cc1ccc(NC(=O)CSc2nnc3scc(-c4ccccc4)n23)cc1	nt	i	i	nt	nt
COc1cc(CN2CCN(CCCc3ccccc3)C(CCO)C2)cc(OC)c1O (stereo unspecified)	nt	6.5µM	6.5µM	?	i
COC(=O)C1=C(C)N(Cc2ccccc2)C(=NCc2ccc3c(c2)OCO3)N[C@H]1c1ccccc1	i	?	18.4µM	i	i
O=C(CN1CCN(S(=O)(=O)c2ccc(Br)s2)CC1)N1CCCCC1	i	?	i	nt	nt
CC(C)C(NC(=O)CN1C(=O)c2ccccc2C1=O)c1ccccc1 (stereo unspecified)	nt	i	i	i	i
CC12CC3(C)CC(C)(C1)CC(C(=O)NC(=S)N1CCOCC1)(C2)C3	i	?	?	?	0.89µM
Cc1ccccc1NC(=O)NCc1ccc2c(c1)OCO2	i	i	i	i	i
COc1ccc(NC(=O)CCCS(=O)(=O)c2nc(-c3ccc(OC)c(OC)c3)cc(C(F)(F)F)n2)cc1OC	i	1.6µM	1.6µM	nt	nt
CN(C)c1cccc(NC(=O)C2(C)Cc3c(-c4cccnc4)ccnc3O2)c1 (stereo unspecified)	nt	i	?	nt	nt
O=C1C=CC2(C=C1)O[C@H](Cc1ccccc1)[C@@H](Cc1ccccc1)O2	nt	1µM	0.65µM	nt	nt
Cc1ccc(OCC(=O)Nc2ccc(S(=O)(=O)N3CCOCC3)cc2)c([N+](=O)[O-])n1	i	i	i	i	i
O=C(CC1C[C@H](C(=O)N2CCCCC2)[C@@]2(CCc3ccccc3)c3[nH]c4ccccc4c3CCN2C1=O)NCCc1ccccn1 (stereo partly specified)	nt	23.1µM	16.4µM	nt	nt
O=C(N/N=C/c1cc(Br)cc(Br)c1O)c1ccncc1	i	2.59µM	0.651µM	i	3.98µM
O=C(c1cccc(F)c1)N1CCC[C@@]2(CCN(c3cccc(-c4ccccc4)c3)C2)C1	nt	21µM	21µM	i	i
CCCn1nc(NC(=O)c2ccco2)c2cc3ccccc3nc21	i	23µM	15µM	i	i
COc1cccc(C(=O)Nc2ccccc2-c2nc3ccccc3s2)c1	i	i	?	nt	nt
CC(Sc1ccc2c(c1)OCCO2)C(=O)Nc1ccc(N2CCOCC2)cc1 (stereo unspecified)	i	i	i	i	i
COc1cccc(-c2ccc(NC(=O)C3CCCN(Cc4ccco4)C3)cc2)c1 (stereo unspecified)	nt	?	16µM	nt	nt
SMILES	TDP1 inh	TDP1 cell CPT	DT40 TDP1 no CPT	VP16 counter	RORg inh
Cc1ccc(-n2ncc(C(=O)N3CCN(c4ccccc4F)CC3)c2C2CCN(C(=O)OC(C)(C)C)CC2)cc1C	i	?	i	nt	nt
CNCCCOc1cccc(OC(C)C)c1	i	i	i	i	i
Cc1ccc(-c2cc(C(=O)N/N=C/C(Br)=C/c3ccccc3)n[nH]2)o1	i	12µM	10µM	i	?
COc1cccc(OC)c1NC(=O)NC(=O)c1c(OC)c(Br)cc([N+](=O)[O-])c1OC	i	i	i	i	i
Cc1cc(N(C)/N=C/c2ccccc2O)nc(-c2ccccc2O)n1	i	5.8µM	4.11µM	i	i
CN(C)c1ccc(Nc2ncnc3ccc(Br)cc23)cc1	nt	?	?	i	i[1.91 µM]
COc1ccc(CN2Cc3ccccc3OC(c3ccccc3OC)C2)c(O)c1 (stereo unspecified)	nt	i[9.04 µM]	?	nt	nt
O=C(c1ccc(COc2ccccc2Br)cc1)N1CCCCCC1	i	?	16.4µM	i	i
CC(NC(=O)CCNC(=O)c1ccccc1Cl)C1CC2CCC1C2 (stereo unspecified)	i	i	i	i	i
CCOC(=O)c1cc(-c2ccccc2)n(CC(=O)NCc2ccccc2)c1C	i	?	?	nt	nt
COc1ccc(S(=O)(=O)N2CCN(C(=O)c3cc(C)oc3C)CC2)cc1OC	i	i	i	nt	nt
O=C(O)c1ccc(N/N=C/c2cn(Cc3ccc(F)cc3)c3ccccc23)cc1	i	?	?	i	i
CN(c1ccccc1)c1nc(C#N)nc(N2CCOCC2)n1	i	12.6µM	10µM	nt	nt
Nc1nnc(SC2CC(=O)N(c3ccccc3)C2=O)s1 (stereo unspecified)	i	7.3µM	3.3µM	10µM	5µM
Cc1cccn2cc(-c3ccc(NC(=O)Cc4ccccc4)cc3)nc12	nt	?	?	?	5µM
COc1cc(OC)c(NC(=O)Nc2cc(C)on2)cc1Cl	i	nt	nt	i	i
O=C(Cn1ncc2c(=O)oc3ccccc3c21)NC1CC1	i	i	i	i	i
Cc1cc(=O)n(CC(=O)N2CCN(c3ccccc3F)CC2)c2c1c(C)nn2C	i	16µM	8.2µM	nt	nt
COC(=O)[C@@]1(Cc2ccc(F)cc2)[C@H]2c3cc(C(=O)N4CCCC4)n(Cc4cc(C)n(C)n4)c3C[C@H]2CN1C(=O)c1ccccc1	i	21µM	16µM	i	i
COC(=O)Cc1ccc(NC(=S)Nc2cccc(C)n2)cc1	i	?	18µM	?	4.5µM
Cc1nn2c(-c3cccc(NC(=O)c4ccccc4)c3)nnc2c2ccccc12	i	4.61µM	2.91µM	nt	nt
O=C(Nc1cccc(-c2nc3ncccc3o2)c1)c1sc2cc(Cl)ccc2c1Cl	i	?	?	i	i
COCCNC(=S)Nc1cc(OC)c(NC(=O)c2ccco2)cc1OC	i	i	i	i	i
CCN(CC)c1nc(N)c(C#N)c(CC#N)c1C#N	nt	i	i	nt	nt
COc1ccc(NC(=O)c2cc3nc(-c4ccc(C)c(C)c4)cc(C(F)(F)F)n3n2)cc1	i	i	?	nt	nt
SMILES	TDP1 inh	TDP1 cell CPT	DT40 TDP1 no CPT	VP16 counter	RORg inh
CCOC(=O)c1c(NC(=O)COC(=O)c2ccc(O)cc2)sc(C(=O)N(C)C)c1C	i	?	23µM	i	i
Cc1oc2c(c(C)cc3oc(=O)c(CC(=O)N[C@@H](CCCNC(N)=O)C(=O)O)c(C)c32)c1C	nt	i	i	i	i
Cc1cc(Nc2ccc(C(=O)O)cc2)n2nc(C)nc2n1	i	i	i	i	i
COc1ccc(O)c(C(=O)CC(=O)c2ccccc2)c1	i	nt	nt	13µM	7.1µM
Cc1nc(-c2ccccc2)sc1-c1ccc(SCC(=O)Nc2cccc(C(F)(F)F)c2)nn1	nt	?	i	nt	nt
COC(=O)c1ccc(/C=C/c2ccc3cccc(OC(C)=O)c3n2)cc1	i	18µM	21µM	3.5µM	5.6µM
CC(=O)c1c(N2CCCCC2)nc(=S)n(-c2ccccc2)c1C	i	12µM	5.8µM	i	?
CCOc1cc(C(=O)Nc2ccc(N3CCOCC3)cc2)cc(Br)c1OC	i	?	25.9µM	i[10 µM]	?
